Consider 55 molecules from article PMC4336329 (PLoS ONE, 2015).

Screen size: about 310,000 compounds; about 14,000 (4.5%) showed an effect of 50% or more. The effect is printed as a negative number. The sample as a whole holds a higher share of strong results than the screen did.
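Further: peak tail current of the secondary pulse compared with the same well before compound.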

The target of the test is human ether-à-go-go-related gene (hERG) potassium channel (human, UniProt Q12809). The test can be described thus: primary screen, population patch clamp on CHO cells stably expressing hERG; higher = less effect of the substance.
Sequence of human ether-à-go-go-related gene (hERG) potassium channel (Q12809 whole entry, looked up): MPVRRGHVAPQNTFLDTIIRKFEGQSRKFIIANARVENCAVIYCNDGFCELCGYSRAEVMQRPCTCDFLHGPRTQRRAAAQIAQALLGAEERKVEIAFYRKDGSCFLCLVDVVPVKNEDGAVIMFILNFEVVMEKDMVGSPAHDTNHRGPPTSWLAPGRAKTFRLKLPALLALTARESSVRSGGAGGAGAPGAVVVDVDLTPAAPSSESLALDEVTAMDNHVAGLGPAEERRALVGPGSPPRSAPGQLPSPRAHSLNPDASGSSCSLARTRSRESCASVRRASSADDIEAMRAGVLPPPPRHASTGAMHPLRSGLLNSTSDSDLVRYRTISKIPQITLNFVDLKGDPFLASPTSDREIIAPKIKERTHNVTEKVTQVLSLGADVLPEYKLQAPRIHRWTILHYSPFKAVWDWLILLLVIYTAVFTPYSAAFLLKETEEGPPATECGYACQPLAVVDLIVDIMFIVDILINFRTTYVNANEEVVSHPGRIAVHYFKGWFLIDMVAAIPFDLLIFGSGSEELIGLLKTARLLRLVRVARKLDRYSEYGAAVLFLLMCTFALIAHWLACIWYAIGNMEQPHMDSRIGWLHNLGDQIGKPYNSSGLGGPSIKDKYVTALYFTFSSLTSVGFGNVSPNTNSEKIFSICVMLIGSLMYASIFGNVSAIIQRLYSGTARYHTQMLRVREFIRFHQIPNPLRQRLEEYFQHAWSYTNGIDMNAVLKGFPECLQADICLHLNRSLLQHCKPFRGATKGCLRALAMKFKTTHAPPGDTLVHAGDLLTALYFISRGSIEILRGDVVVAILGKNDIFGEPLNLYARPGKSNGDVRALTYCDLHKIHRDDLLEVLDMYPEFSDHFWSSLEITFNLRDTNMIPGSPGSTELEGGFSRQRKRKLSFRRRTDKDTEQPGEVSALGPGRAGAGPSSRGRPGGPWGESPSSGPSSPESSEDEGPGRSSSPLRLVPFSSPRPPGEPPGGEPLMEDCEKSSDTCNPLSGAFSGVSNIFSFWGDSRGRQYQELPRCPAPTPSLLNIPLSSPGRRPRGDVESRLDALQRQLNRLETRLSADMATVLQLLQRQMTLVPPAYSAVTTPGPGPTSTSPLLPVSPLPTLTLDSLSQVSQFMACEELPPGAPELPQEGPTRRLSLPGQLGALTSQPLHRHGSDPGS
On to `COc1ccc(OCC(=O)Nc2cc(NC(=O)c3ccco3)ccc2OC)cc1`, for which the “hERG current change (%, negative = inhibition) at 10uM” value is 5.23%.

Turning to `CC(=O)NCCc1nc2cc(NS(=O)(=O)c3ccc(Cl)cc3)ccc2n1C`, the “hERG current change (%, negative = inhibition) at 10uM” value was 10.4%.

With `COC(=O)C1=C(c2ccc(F)cc2OCc2ccccc2)C[C@@H]2CC[C@H]1N2C`, the “hERG current change (%, negative = inhibition) at 10uM” value is given as -52%.

Regarding `COc1ccc(C(CNC(=O)c2ccc(Cl)s2)N2CCOCC2)cc1` (stereo not shown), the “hERG current change (%, negative = inhibition) at 10uM” value was -18.2%.

Consider `C=CCn1c(SCC(=O)NCc2ccc3c(c2)OCO3)nnc1-c1cccnc1`, for which the “hERG current change (%, negative = inhibition) at 10uM” value is listed as -0.64%.

With `COc1cccc(C(c2c(C)[nH]n(-c3ccccc3)c2=O)c2c(C)[nH]n(-c3ccccc3)c2=O)c1O`, the “hERG current change (%, negative = inhibition) at 10uM” value is given as -4.28%.

As for `CCCn1c(SCC(=O)c2ccc3c(c2)OCCO3)n[nH]c1=O`, the “hERG current change (%, negative = inhibition) at 10uM” value was 22.6%.

Regarding `CCCCCCn1c(N2CCCC2)nc2c1c(=O)n(C)c(=O)n2C`, the “hERG current change (%, negative = inhibition) at 10uM” value is reported as -1.96%.

With `COC(=O)C1=C(C(=O)OC)[C@@H]2N(C)c3ccc(OC)cc3[C@@]23C[C@@H](C(=O)OC)N(C(=O)c2ccco2)C3=N1`, the “hERG current change (%, negative = inhibition) at 10uM” value is -50.6%.

Consider `CC(C)N1CCC(N2CCN(CC#Cc3ccccc3)CC2CCO)CC1` (stereo not shown), for which the “hERG current change (%, negative = inhibition) at 10uM” value was 0.615%.

For `N#Cc1nc(COc2ccccc2Cl)oc1NCc1ccc(F)cc1`, the “hERG current change (%, negative = inhibition) at 10uM” value was 0.159%.

Consider `CC(CS(=O)(=O)c1ccc2c(c1)NC(=O)CS2)C(=O)N1CCN(c2cccc(Cl)c2)CC1` (stereo not shown), for which the “hERG current change (%, negative = inhibition) at 10uM” value is reported as -52.1%.

Turning to `Cc1nnc2ccc(N3CCCCC3)nn12`, the “hERG current change (%, negative = inhibition) at 10uM” value turned out to be 6.15%.

With `CCOc1ccccc1NC(=O)C1CCCCN1S(=O)(=O)c1ccc(F)cc1` (stereo not shown), the “hERG current change (%, negative = inhibition) at 10uM” value is on record as -2.26%.

For `CCCCCn1nc(C(=O)N(CCOC)c2c(N)n(CCCC)c(=O)[nH]c2=O)c2ccccc2c1=O`, the “hERG current change (%, negative = inhibition) at 10uM” value stood at -3.44%.

For `Cc1cccc(N/C=C/C(=C(C#N)C#N)N(C)C)c1`, the “hERG current change (%, negative = inhibition) at 10uM” value is -24.5%.

`O=C1CCCc2c1cc(C(=O)NCCCN1CCOCC1)c(=O)n2-c1ccc(Cl)cc1`: the “hERG current change (%, negative = inhibition) at 10uM” value was 1.59%.

Consider `COC(=O)N/N=C\c1cc(Br)ccc1OCc1ccccc1`, for which the “hERG current change (%, negative = inhibition) at 10uM” value is reported as -6.55%.

For `O=C(Nc1ccccc1)N1CCc2ccccc21`, the “hERG current change (%, negative = inhibition) at 10uM” value is given as -21.2%.

Regarding `O=C(C1CCCCC1)N1CCC(c2nc3ccccc3[nH]2)CC1`, the “hERG current change (%, negative = inhibition) at 10uM” value was -5.51%.

With `CC1CC(C)CN(C(=O)c2nn(C)c3c2CS(=O)(=O)c2ccccc2-3)C1` (stereo not shown), the “hERG current change (%, negative = inhibition) at 10uM” value is -12.7%.

Consider `COc1ccc(N2CCN(CCNC(=O)Nc3ccc([N+](=O)[O-])cc3OC)CC2)cc1`, for which the “hERG current change (%, negative = inhibition) at 10uM” value is reported as -17.1%.

As to `O=C(O)CCC(=O)N1CCN(c2ccccn2)CC1`, the “hERG current change (%, negative = inhibition) at 10uM” value is given as 9.16%.

For `CCOC(=O)c1ccc[n+](CC(=O)Nc2ccccc2OC(F)F)c1.[Cl-]`, the “hERG current change (%, negative = inhibition) at 10uM” value is on record as 4.85%.

For `CC(=O)c1ccc2c(c1)OCCOCCOCCOCCOCCO2`, the “hERG current change (%, negative = inhibition) at 10uM” value is listed as -62.4%.

On to `CCCc1c(O)nc(SCC(=O)O)[nH]c1=O`, for which the “hERG current change (%, negative = inhibition) at 10uM” value was 67.7%.

On to `COC(CNC(=O)c1ccc2c3c(onc13)-c1ccccc1C2=O)OC`, for which the “hERG current change (%, negative = inhibition) at 10uM” value was -1.15%.

In the case of `COc1ccccc1C(=O)NCC(=O)NNC(=O)C1COc2ccccc2O1` (stereo not shown), the “hERG current change (%, negative = inhibition) at 10uM” value is 2.49%.

Regarding `COc1ccc(C(=O)Nc2ccc(-c3nnn(CC(=O)N4CCN(C(=O)c5ccco5)CC4)n3)cc2)cc1`, the “hERG current change (%, negative = inhibition) at 10uM” value was 7.09%.

As to `CCOC(=O)C1CCCN(C(=O)C2CCN(c3nnc(-n4cccc4)s3)CC2)C1` (stereo not shown), the “hERG current change (%, negative = inhibition) at 10uM” value is given as -48.6%.

For the molecule `Cc1ccc(S(=O)(=O)NNC(=O)C(O)(c2ccccc2)c2ccccc2)cc1`, the “hERG current change (%, negative = inhibition) at 10uM” value was determined as 1.02%.

For the molecule `CC1CCC(C(C)C)C(OC(=O)COC(=O)c2ccccc2N)C1` (stereo not shown), the “hERG current change (%, negative = inhibition) at 10uM” value is 9.64%.

Take `O=C(c1cc2cc([N+](=O)[O-])ccc2oc1=O)N1CCOCC1`: the “hERG current change (%, negative = inhibition) at 10uM” value was -0.062%.

As for `Cc1cc(C(C)(C)C)n2nc(C)c(-c3ccccc3)c2n1`, the “hERG current change (%, negative = inhibition) at 10uM” value is given as 13.9%.

`Cc1ccc(NC(=O)CN2CCCN(S(=O)(=O)c3ccc(Br)s3)CC2)cc1`: the “hERG current change (%, negative = inhibition) at 10uM” value is reported as -50.1%.

For `COc1ccc(S(=O)(=O)N2CCN(CC(=O)Nc3cccc(F)c3)CC2)cc1`, the “hERG current change (%, negative = inhibition) at 10uM” value was -54.1%.

Take `CC(=O)Nc1ccc(NCc2cccs2)cc1`: the “hERG current change (%, negative = inhibition) at 10uM” value was 6.07%.

Consider `Cc1ccc(C[n+]2cc(-c3ccc(Cl)cc3)n3c2CCC3)cc1.[Cl-]`, for which the “hERG current change (%, negative = inhibition) at 10uM” value is -51.3%.

With `Cc1ccc2cc(CN(CC3CCCO3)C(=S)NCc3ccco3)c(=O)[nH]c2c1C` (stereo not shown), the “hERG current change (%, negative = inhibition) at 10uM” value is on record as -40.8%.

In the case of `O=C(/C=C/c1ccccc1Cl)N(Cc1ccc(Cl)cc1)C1CCS(=O)(=O)C1` (stereo not shown), the “hERG current change (%, negative = inhibition) at 10uM” value is 1.48%.

As to `O=C(NCc1ccco1)c1c2c(nc3ccccc13)CCC2`, the “hERG current change (%, negative = inhibition) at 10uM” value is listed as -24.8%.

For the molecule `COc1cccc(CC(=O)OCC(=O)N2CCN(c3ccc(F)cc3)CC2)c1`, the “hERG current change (%, negative = inhibition) at 10uM” value is listed as -60.6%.

`COc1ccc(CCNC2CCc3ccccc3C2)cc1` (stereo not shown): the “hERG current change (%, negative = inhibition) at 10uM” value is reported as -56%.

For the molecule `COc1ccc(CN(CCC(c2ccco2)C(C)C)C(C)=O)cc1OC` (stereo not shown), the “hERG current change (%, negative = inhibition) at 10uM” value is 0.825%.

For `CC(=O)N1CCC(=NNC(=O)CSc2cc(C)c(Br)cc2C)CC1`, the “hERG current change (%, negative = inhibition) at 10uM” value is recorded as 6.38%.

In the case of `CCn1c(NCc2cccs2)nc2ccccc21`, the “hERG current change (%, negative = inhibition) at 10uM” value was -12.2%.

Take `CCOC(=O)CSc1nc2c(c(=O)n1-c1ccc(OC)cc1)SCC2`: the “hERG current change (%, negative = inhibition) at 10uM” value turned out to be -9.55%.

In the case of `COc1ccccc1NC(=O)NCCCN1CCN(c2cccc(Cl)c2)CC1`, the “hERG current change (%, negative = inhibition) at 10uM” value is reported as -73.7%.

Consider `CC(=O)N1CCC(=NNc2ccc(S(=O)(=O)N3CCOCC3)cc2[N+](=O)[O-])CC1`, for which the “hERG current change (%, negative = inhibition) at 10uM” value is given as -18.2%.

Turning to `CC(C)(C)NC(=O)COc1coc(CN2CCN(Cc3ccccc3)CC2)cc1=O`, the “hERG current change (%, negative = inhibition) at 10uM” value was -1.29%.

In the case of `O=C(/C=C/c1ccc(F)cc1)N1CCCN(C(=O)/C=C/c2ccc(F)cc2)CC1`, the “hERG current change (%, negative = inhibition) at 10uM” value is on record as -75.6%.

For `CC(=O)Nc1ccc(S(=O)(=O)Nc2cc(-c3ccccc3)nn2C)cc1`, the “hERG current change (%, negative = inhibition) at 10uM” value is reported as 18.5%.

With `NC1=NC(=O)/C(=C\c2cccs2)S1`, the “hERG current change (%, negative = inhibition) at 10uM” value is recorded as 8.6%.

For the molecule `Cc1cccc(C)c1-n1c(C)cc(/C=N/NC(=O)c2ccncc2)c1C`, the “hERG current change (%, negative = inhibition) at 10uM” value is given as -12%.

In the case of `CC(NC(=O)NCCCC(=O)O)(C(F)(F)F)C(F)(F)F`, the “hERG current change (%, negative = inhibition) at 10uM” value turned out to be 11.3%.
